Values joined by “and” are separate entries in the source; they are usually repeats but may differ in a detail not shown here. Equal values may be shown once. Records with an inconclusive call do not appear. The source holds several records for some structures; these can differ, active in one and inactive in another. Active and inactive are the calls of the source. The calls were made as follows: active = hit-call score of the fitted dose curve at least 0.9, where 1 is the maximum; inconclusive = response in the unintended direction; inactive = score below 0.9.

Broadly, the AC50 is the midpoint of the concentration-response curve, whichever way the signal moves.

The nature of test [1]: ATG_M_06_XSP2: Attagene TRANS-FACTORIAL Multi-Species (XSP2) HepG2 Assay for M06 Transcription Factor (Internal Marker) (AID 2283811).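 Also: hits are increases in signal above the DMSO baseline.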 The gist of the method:
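HepG2 cells transiently transfected with GAL4-UAS multiple reporter units, medium containing 3 nM 6-alpha-fluorotestosterone and 1.5 nM norgestrel; reporter mRNA measured 24 hours post-dosing by RT-PCR and capillary electrophoresis. Internal background marker, gain of signal vs DMSO.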

Test [2] deals with turtle Estrogen Receptor (ERa), gene 101933533. In words: ATG_trERa_XSP2: Attagene TRANS-FACTORIAL Multi-Species (XSP2) HepG2 Assay for turtle Estrogen Receptor (ERa) (AID 2283812).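 Also: human HepG2 liver cells transiently expressing turtle ERa-Gal4 chimeric receptor; actives raise reporter signal above DMSO so AC50 reflects agonist activity.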 The method, boiled down:
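HepG2 cells transiently transfected with GAL4-UAS reporter units expressing turtle ERa-Gal4 chimera. Reporter mRNA measured after 24 h dosing by RT-PCR, fluorescent labelling and capillary electrophoresis; gain of signal fitted versus DMSO.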

For test [3], the target named is Estrogen receptor beta (Homo sapiens) (UniProt Q92731). In words: ATG_hERb_XSP2: Attagene TRANS-FACTORIAL Multi-Species (XSP2) HepG2 Assay for human Estrogen Receptor (ERb) (AID 2283813).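 Also: actives raise reporter mRNA above DMSO so AC50 reflects agonist induction.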 The method, boiled down:
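HepG2 cells transiently transfected with GAL4-UAS reporter units and chimeric human ERb-Gal4, 24 h exposure. Reporter mRNA quantified by RT-PCR with FAM labelling, HpaI digestion and capillary electrophoresis; gain of signal versus DMSO.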

In test [4] the target is zebrafish Estrogen Receptor (ER1), esr1 (gene 259252) (UniProt P57717). In words: ATG_zfER1_XSP2: Attagene TRANS-FACTORIAL Multi-Species (XSP2) HepG2 Assay for zebrafish Estrogen Receptor (ER1) (AID 2283816). The method, boiled down: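 HepG2 cells transiently transfected with a GAL4-UAS reporter and a chimeric zebrafish ER1-Gal4 construct, dosed 24 h. Reporter mRNA quantified by RT-PCR, labelling, HpaI digestion and capillary electrophoresis, relative to DMSO.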

The target in test [5] is chicken Estrogen Receptor (ERa), ESR1 (gene 396099) (UniProt P06212). In words: ATG_chERa_XSP2: Attagene TRANS-FACTORIAL Multi-Species (XSP2) HepG2 Assay for chicken Estrogen Receptor (ERa) (AID 2283817).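 Also: actives raise reporter signal above DMSO so AC50 reflects ER activation.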 The method, boiled down:
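Transiently transfected HepG2 cells expressing chimeric chicken ERa-GAL4 reporter units, dosed 24 h with 3 nM 6-alpha-fluorotestosterone and 1.5 nM norgestrel present. Reporter mRNA measured by RT-PCR and capillary electrophoresis; gain-of-signal fitted relative to DMSO.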

The subject of test [6] is zebrafish Estrogen Receptor (ER2a), gene 317734. In words: ATG_zfER2a_XSP2: Attagene TRANS-FACTORIAL Multi-Species (XSP2) HepG2 Assay for zebrafish Estrogen Receptor (ER2a) (AID 2283818).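 Also: hits raise reporter mRNA so AC50 reflects activation of zebrafish ER2a.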 The method, boiled down: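 HepG2 cells transiently transfected with GAL4-UAS reporter units and chimeric zebrafish ER2a-Gal4, exposed 24 h; medium contains 3 nM 6-alpha-fluorotestosterone and 1.5 nM norgestrel. Reporter mRNA quantified by RT-PCR, HpaI digestion, capillary electrophoresis; gain versus DMSO.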

For test [7], the system named is frog Estrogen Receptor (ER), gene 398734. The test is described as follows: ATG_frER1_XSP2: Attagene TRANS-FACTORIAL Multi-Species (XSP2) HepG2 Assay for frog Estrogen Receptor (ER) (AID 2283821).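 Also: hits raise reporter mRNA above DMSO baseline so potency means agonist or activator.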 The method, boiled down:
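HepG2 cells transiently transfected with GAL4-UAS reporter units expressing a chimeric frog ER-Gal4 protein; 24 h exposure. Reporter mRNA quantified by RT-PCR, fluorescent labelling and capillary electrophoresis; gain of signal fitted against DMSO baseline.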

Test [8] relates to zebrafish Estrogen Receptor (ER2b), gene 317733. In words: ATG_zfER2b_XSP2: Attagene TRANS-FACTORIAL Multi-Species (XSP2) HepG2 Assay for zebrafish Estrogen Receptor (ER2b) (AID 2283823).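 Also: fitted upward as reporter gain over DMSO so potency reflects activation.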 The method, boiled down:
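In this multiplexed trans-activation format, HepG2 cells expressing exogenous NR-Gal4 fusions drive GAL4-UAS reporters. Exposure lasts 24 h, and reporter mRNA induction is read by RT-PCR with capillary electrophoresis detection.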

Test [9] relates to turtle Thyroid Hormone Receptor, alpha (TRa), gene 101949057. In words: ATG_trTRa_XSP1: Attagene TRANS-FACTORIAL Multi-Species (XSP1) HepG2 Assay for turtle Thyroid Hormone Receptor, alpha (TRa) (AID 2283806). The method, boiled down: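 HepG2 cells transiently transfected with GAL4-UAS reporter units and chimeric receptor-Gal4 constructs, with 3 nM 6-alpha-fluorotestosterone present. Reporter mRNA was quantified 24 h after dosing by RT-PCR, 6-FAM labelling and capillary electrophoresis; gain of signal versus DMSO.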

Test [10] concerns the target zebrafish Thyroid Hormone Receptor beta (TRb), thrb (gene 30607) (UniProt Q9PVE4). In words: ATG_zfTRb_XSP1: Attagene TRANS-FACTORIAL Multi-Species (XSP1) HepG2 Assay for zebrafish Thyroid Hormone Receptor beta (TRb) (AID 2283809). The method, boiled down: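 HepG2 cells transiently transfected with multiplexed GAL4-UAS reporter units expressing chimeric zebrafish TRb–Gal4. Dosed 24 h with 3 nM 6-alpha-fluorotestosterone present; reporter mRNA measured by RT-PCR, HpaI digestion and capillary electrophoresis; gain of signal versus DMSO.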

Test [11] can be described thus: ATG_XTT_Cytotoxicity_XSP1: Cytotoxicity Assessment in the Attagene TRANS-FACTORIAL Multi-Species (XSP1) HepG2 Assay (AID 2283810). The method, boiled down: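 XTT viability readout taken at 24 hours post-dosing in HepG2 liver cells co-treated with 3 nM 6-alpha-fluorotestosterone. Signal loss relative to DMSO controls reflects cytotoxicity.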
In test [12] the test system is turtle Androgen Receptor (AR), gene 101947425. In words: ATG_trAR_XSP2: Attagene TRANS-FACTORIAL Multi-Species (XSP2) HepG2 Assay for turtle Androgen Receptor (AR) (AID 2283815).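 As to AC50: potency for gain of reporter signal meaning activation above DMSO baseline.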 The gist of the method: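 HepG2 cells transiently transfected with GAL4-UAS reporter units for chimeric NR-Gal4 receptors; 24 h dosing in presence of 3 nM 6-alpha-fluorotestosterone and 1.5 nM norgestrel. Reporter mRNA by RT-PCR and capillary electrophoresis, gain of signal versus DMSO.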

The subject of test [13] is chicken Androgen Receptor (AR), gene 422165. In words: ATG_chAR_XSP2: Attagene TRANS-FACTORIAL Multi-Species (XSP2) HepG2 Assay for chicken Androgen Receptor (AR) (AID 2283819).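 Also: hits raise reporter mRNA above DMSO so potency is for activation.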 The gist of the method: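 HepG2 cells transiently transfected with chicken AR–GAL4 chimeric reporter constructs, stimulated with 3 nM 6-alpha-fluorotestosterone plus 1.5 nM norgestrel, dosed 24 h. Reporter mRNA quantified by RT-PCR and capillary electrophoresis; gain of signal fitted versus DMSO.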

For test [14], the target named is human Androgen Receptor (AR), AR (gene 367) (UniProt P10275). The test is described as follows: ATG_hAR_XSP2: Attagene TRANS-FACTORIAL Multi-Species (XSP2) HepG2 Assay for human Androgen Receptor (AR) (AID 2283820). The method, boiled down:
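HepG2 cells transiently transfected with GAL4-UAS reporter units driven by chimeric NR-Gal4 proteins, stimulated with 3 nM 6-alpha-fluorotestosterone plus 1.5 nM norgestrel. Reporter mRNA quantified 24 h after dosing by RT-PCR and capillary electrophoresis; gain-of-signal versus DMSO.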

Test [15] has as its system frog Androgen Receptor (AR), gene 399456. The test is described as follows: ATG_frAR_XSP2: Attagene TRANS-FACTORIAL Multi-Species (XSP2) HepG2 Assay for frog Androgen Receptor (AR) (AID 2283824).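 Also: actives raise reporter signal above DMSO so AC50 reflects agonist-like induction.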 The method, boiled down: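 HepG2 cells transiently transfected with GAL4-UAS reporter units and frog (Xenopus laevis) AR-Gal4 chimera; reporter mRNA measured 24 h after dosing by RT-PCR and capillary electrophoresis. Gain of signal fitted relative to DMSO baseline.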

Test [16] has as its target zebrafish Thyroid Hormone Receptor alpha (TRa), thraa (gene 30670) (UniProt Q98867). In words: ATG_zfTRa_XSP1: Attagene TRANS-FACTORIAL Multi-Species (XSP1) HepG2 Assay for zebrafish Thyroid Hormone Receptor alpha (TRa) (AID 2283807). The gist of the method: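 HepG2 cells transiently transfected with GAL4-UAS reporter units including a zebrafish TRa–Gal4 chimera, dosed 24 h with 3 nM 6-alpha-fluorotestosterone present. Reporter mRNA quantified by RT-PCR and capillary electrophoresis; gain versus DMSO.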

The target of test [17] is GAL4 Transcription Factor (Internal Marker), GAL4 (gene 855828) (UniProt P04386). In words: ATG_GAL4_XSP2: Attagene TRANS-FACTORIAL Multi-Species (XSP2) HepG2 Assay for GAL4 Transcription Factor (Internal Marker) (AID 2283814).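 Also: GAL4 reporter mRNA background control in MRTU transfected cells not a receptor target.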 The method, boiled down: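 HepG2 cells transiently transfected with GAL4-UAS reporter units, stimulated with 3 nM 6-alpha-fluorotestosterone plus 1.5 nM norgestrel, dosed 24 h. Reporter mRNA by RT-PCR/capillary electrophoresis; gain-of-signal fit versus DMSO, background control.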

Test [18] in a line: ATG_M_19_XSP2: Attagene TRANS-FACTORIAL Multi-Species (XSP2) HepG2 Assay for M32 Transcription Factor (Internal Marker) (AID 2283822). The gist of the method: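 Internal background marker in a multi-species nuclear receptor TRANS panel: transfected HepG2 cells exposed 24 h, with 3 nM 6-alpha-fluorotestosterone and 1.5 nM norgestrel present. Readout is RT-PCR of reporter transcripts resolved by capillary electrophoresis, gain-of-signal versus DMSO.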

Sequence of Estrogen receptor beta (Homo sapiens) (Q92731 whole entry, looked up, the tested form may be a part): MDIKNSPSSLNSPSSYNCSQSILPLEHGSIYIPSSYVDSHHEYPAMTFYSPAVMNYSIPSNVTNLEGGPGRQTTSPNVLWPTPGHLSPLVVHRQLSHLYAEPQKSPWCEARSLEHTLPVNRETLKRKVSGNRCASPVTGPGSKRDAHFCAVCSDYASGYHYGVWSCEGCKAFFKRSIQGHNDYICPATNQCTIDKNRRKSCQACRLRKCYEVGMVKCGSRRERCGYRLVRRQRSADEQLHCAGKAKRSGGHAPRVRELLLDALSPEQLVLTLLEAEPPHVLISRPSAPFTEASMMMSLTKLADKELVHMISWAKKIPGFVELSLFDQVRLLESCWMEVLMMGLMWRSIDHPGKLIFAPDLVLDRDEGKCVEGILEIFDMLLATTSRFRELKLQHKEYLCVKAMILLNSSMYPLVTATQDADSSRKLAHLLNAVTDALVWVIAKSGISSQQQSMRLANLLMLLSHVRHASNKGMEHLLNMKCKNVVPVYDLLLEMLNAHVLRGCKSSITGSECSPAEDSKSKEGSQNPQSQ
Sequence of chicken Estrogen Receptor (ERa), ESR1 (gene 396099) (P06212 whole entry, looked up, the tested form may be a part): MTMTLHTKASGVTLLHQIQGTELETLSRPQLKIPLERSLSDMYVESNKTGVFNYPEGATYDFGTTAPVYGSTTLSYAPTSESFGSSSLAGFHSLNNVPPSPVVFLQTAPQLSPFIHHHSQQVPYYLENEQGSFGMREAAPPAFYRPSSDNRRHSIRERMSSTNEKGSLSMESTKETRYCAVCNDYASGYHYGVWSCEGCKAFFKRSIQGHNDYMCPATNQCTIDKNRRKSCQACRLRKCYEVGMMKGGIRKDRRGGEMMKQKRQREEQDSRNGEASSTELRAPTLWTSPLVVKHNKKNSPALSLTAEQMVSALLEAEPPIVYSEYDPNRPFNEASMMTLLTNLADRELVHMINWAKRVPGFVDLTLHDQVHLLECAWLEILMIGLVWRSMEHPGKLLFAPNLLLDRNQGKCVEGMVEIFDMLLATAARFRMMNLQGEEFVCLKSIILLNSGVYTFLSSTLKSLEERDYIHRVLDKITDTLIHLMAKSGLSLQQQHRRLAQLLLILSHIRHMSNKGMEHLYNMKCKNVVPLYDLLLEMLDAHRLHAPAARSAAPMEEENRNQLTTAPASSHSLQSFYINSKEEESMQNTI
Sequence of zebrafish Estrogen Receptor (ER1), esr1 (gene 259252) (P57717 whole entry, looked up, the tested form may be a part): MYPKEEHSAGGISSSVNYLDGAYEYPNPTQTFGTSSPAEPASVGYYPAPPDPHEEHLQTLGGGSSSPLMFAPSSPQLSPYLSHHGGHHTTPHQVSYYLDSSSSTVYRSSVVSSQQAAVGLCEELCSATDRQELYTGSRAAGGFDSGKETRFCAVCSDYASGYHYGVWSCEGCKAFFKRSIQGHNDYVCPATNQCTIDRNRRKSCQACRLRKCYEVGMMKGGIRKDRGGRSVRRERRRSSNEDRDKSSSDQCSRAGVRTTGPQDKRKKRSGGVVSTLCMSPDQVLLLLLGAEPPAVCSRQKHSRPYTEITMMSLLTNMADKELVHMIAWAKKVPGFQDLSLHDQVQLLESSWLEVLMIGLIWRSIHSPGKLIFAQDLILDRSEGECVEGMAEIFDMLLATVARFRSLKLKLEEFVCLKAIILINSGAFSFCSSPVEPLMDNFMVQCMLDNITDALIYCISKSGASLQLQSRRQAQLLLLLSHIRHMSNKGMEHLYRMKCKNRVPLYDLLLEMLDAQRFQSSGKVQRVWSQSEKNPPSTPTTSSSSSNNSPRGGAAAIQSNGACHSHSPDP
Sequence of zebrafish Thyroid Hormone Receptor beta (TRb), thrb (gene 30607) (Q9PVE4 whole entry, looked up, the tested form may be a part): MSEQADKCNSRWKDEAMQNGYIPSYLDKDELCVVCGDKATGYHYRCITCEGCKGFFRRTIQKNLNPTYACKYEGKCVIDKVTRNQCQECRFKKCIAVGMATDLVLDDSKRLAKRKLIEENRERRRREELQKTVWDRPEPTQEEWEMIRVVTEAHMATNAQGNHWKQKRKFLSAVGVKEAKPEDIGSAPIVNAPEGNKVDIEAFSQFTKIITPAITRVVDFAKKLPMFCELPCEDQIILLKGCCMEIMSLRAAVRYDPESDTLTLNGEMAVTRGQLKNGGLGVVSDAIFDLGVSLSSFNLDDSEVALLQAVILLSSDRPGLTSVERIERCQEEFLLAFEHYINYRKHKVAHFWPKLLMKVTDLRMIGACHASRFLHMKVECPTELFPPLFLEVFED
Sequence of GAL4 Transcription Factor (Internal Marker), GAL4 (gene 855828) (P04386 whole entry, looked up, the tested form may be a part): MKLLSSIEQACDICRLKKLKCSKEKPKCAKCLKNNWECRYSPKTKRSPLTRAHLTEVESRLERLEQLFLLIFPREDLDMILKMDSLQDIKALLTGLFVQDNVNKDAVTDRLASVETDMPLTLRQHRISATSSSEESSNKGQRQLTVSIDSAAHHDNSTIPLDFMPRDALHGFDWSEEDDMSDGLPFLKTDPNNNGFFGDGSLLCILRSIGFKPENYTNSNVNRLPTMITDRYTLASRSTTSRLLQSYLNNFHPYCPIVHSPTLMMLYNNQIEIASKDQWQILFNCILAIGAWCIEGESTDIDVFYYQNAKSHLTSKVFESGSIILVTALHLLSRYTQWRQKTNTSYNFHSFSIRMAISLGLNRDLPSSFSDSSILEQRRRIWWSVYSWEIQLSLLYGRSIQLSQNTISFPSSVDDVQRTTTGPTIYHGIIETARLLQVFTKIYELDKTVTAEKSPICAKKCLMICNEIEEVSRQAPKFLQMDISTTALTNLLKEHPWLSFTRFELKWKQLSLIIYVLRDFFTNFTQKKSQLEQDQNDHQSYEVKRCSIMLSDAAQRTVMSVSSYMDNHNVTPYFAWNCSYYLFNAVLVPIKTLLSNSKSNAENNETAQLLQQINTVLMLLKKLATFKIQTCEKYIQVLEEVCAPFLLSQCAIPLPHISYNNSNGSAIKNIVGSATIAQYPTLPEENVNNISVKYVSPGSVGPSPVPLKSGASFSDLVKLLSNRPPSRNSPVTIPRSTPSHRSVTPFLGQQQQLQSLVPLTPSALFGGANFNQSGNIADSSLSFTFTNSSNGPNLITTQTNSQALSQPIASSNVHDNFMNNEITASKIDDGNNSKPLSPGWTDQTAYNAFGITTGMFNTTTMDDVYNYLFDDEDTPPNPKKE
Sequence of human Androgen Receptor (AR), AR (gene 367) (P10275 whole entry, looked up, the tested form may be a part): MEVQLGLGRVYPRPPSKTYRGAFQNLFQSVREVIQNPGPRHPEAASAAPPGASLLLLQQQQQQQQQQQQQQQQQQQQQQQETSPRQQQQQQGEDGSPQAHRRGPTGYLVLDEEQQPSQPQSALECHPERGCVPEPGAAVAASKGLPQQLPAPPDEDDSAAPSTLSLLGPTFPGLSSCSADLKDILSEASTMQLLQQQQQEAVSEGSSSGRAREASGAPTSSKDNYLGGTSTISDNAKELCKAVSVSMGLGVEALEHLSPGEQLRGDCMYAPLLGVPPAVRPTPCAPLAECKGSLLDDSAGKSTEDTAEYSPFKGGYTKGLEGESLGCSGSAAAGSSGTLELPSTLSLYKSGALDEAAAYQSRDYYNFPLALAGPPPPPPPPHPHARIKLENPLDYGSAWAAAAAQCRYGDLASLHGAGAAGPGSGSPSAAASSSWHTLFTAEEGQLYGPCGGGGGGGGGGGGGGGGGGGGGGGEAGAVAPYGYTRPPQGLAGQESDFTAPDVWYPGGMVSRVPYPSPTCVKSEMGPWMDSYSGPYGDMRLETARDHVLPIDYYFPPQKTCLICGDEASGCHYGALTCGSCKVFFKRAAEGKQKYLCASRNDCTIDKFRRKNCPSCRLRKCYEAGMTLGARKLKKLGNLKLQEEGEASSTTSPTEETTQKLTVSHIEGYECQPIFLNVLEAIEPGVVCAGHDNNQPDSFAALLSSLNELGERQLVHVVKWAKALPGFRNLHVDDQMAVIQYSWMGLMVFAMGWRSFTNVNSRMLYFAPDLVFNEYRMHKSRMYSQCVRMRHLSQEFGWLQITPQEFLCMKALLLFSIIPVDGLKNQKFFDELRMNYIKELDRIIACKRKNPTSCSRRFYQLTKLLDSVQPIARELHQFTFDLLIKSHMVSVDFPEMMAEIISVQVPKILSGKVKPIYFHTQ
Sequence of zebrafish Thyroid Hormone Receptor alpha (TRa), thraa (gene 30670) (Q98867 whole entry, looked up, the tested form may be a part): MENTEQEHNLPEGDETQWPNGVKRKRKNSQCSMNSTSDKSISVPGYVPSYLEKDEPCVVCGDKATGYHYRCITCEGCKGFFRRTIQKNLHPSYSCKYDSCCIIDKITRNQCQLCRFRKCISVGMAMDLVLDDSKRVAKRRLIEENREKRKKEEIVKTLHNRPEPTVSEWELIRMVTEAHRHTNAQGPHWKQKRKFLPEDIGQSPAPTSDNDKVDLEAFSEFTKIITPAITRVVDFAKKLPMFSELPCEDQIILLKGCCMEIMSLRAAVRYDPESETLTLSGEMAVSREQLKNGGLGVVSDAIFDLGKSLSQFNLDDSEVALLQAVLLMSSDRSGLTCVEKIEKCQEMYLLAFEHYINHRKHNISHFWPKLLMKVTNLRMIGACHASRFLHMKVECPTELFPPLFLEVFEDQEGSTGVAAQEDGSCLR

For `O=[N+]([O-])c1ccc(Oc2ccc(Cl)cc2Cl)cc1`, the result in test [1], in [2], in test [3], in test [4], in test [5] and in test [6] was inactive. For the same molecule, the result in test [7] was inactive. The AC50 in test [8] was 67.8 µM (active) and 7.06 µM (active).
For the molecule `C[C@]12C=CC3=C4CCC(=O)C=C4CC[C@H]3[C@@H]1CC[C@@H]2O`, the molecule was called inactive in [9], in [10], in test [11], in [1], in test [2] and in test [3]. The result in test [4], in test [5], in test [6] and in [7] was inactive. Also, the AC50 in [12] is 0.00534 µM (active); in test [13] it was 0.00355 µM (active); in [14] it was 0.00407 µM (active); in test [15], 0.0118 µM (active).
In the case of `Oc1ccc2ccc3cccc4ccc1c2c34`, the result in [1], in test [4], in test [13] and in [7] was inactive. Besides, the AC50 in test [2] was 8.33 µM (active) and 5.18 µM (active); in test [3] it was 1.64 µM (active) and 1.79 µM (active); in test [4], 5.13 µM (active); in test [5], 9.01 µM (active) and 2.69 µM (active); in test [8] it was 10.6 µM (active) and 7.22 µM (active).
On to `CCCCOC(=O)c1ccccc1C(=O)OCc1ccccc1`, for which the result in test [16], in test [10], in test [11], in test [1], in test [3] and in [17] was inactive. Moreover, the molecule was called inactive in [12], in test [4] and in test [13]. For the same molecule, the AC50 in test [2] was 61.1 µM (active); in test [5], 46.7 µM (active); in test [6], 43.1 µM (active); in [7] it was 80.4 µM (active); in [8], 55.4 µM (active).
For `CCCCC(CC)COC(=O)c1ccc(C(=O)OCC(CC)CCCC)c(C(=O)OCC(CC)CCCC)c1` (stereo not drawn), the AC50 was 100 µM (active) and 11.9 µM (active) in test [2]; 57.8 µM (active) in [4]; 6.16 µM (active) and 26.5 µM (active) in test [7]; 100 µM (active) and 34.2 µM (active) in [8]. The outcome in [17], in test [4], in test [5], in test [6] and in [18] was inactive.
As to `Clc1ccc(C(c2ccc(Cl)cc2)C(Cl)(Cl)Cl)cc1`, the result in test [9], in [10], in test [11], in test [1] and in [3] was inactive. Also, the AC50 in test [4] is 100 µM (active); in test [6], 22 µM (active); in [7], 37.2 µM (active); in [8], 4.56 µM (active).

Source of the values: PubChem BioAssay (EPA / NIEHS).
